# Assay results reported in PubChem BioAssay (Tox21).
# Several values for one entry are separate records, joined by “and”; a condition that tells them apart may be missing. Equal values may be shown once. Results filed as inconclusive are left out. Entries that show only a call come without a potency. Some structures have more than one record in an assay (separate samples or runs), and their calls can disagree. Activity calls are given as the source filed them. Unless noted, calls follow the shape of the dose curve; as a rule, active = well fitted curve in the direction sought with a large enough effect in the repeat runs; inconclusive = weak or mixed curves; inactive = no such curve, though single readings can be large; an effect the other way counts as inactive or inconclusive.
# Legend:
# [1] = qHTS assay to identify small molecule agonists of the estrogen related receptor signaling pathway with the pleiotropic PPARgamma coactivator (PGC) (AID 1224823)
# In short: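 Luminescence readout (One-Glo, 30 min RT) from PGC/ERR cell line treated 18 h at 37 C with pin-tool-delivered DMSO compound solutions; cells plated 6 h before dosing. Quantitative HTS format.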
# [2] = qHTS assay to identify small molecule antagonists of the estrogen related receptor (ERR) signaling pathway from Tox21 library - cell viability counter screen (AID 1224834); also: nearly all actives have a fitted effect of over 30% in size; also: potency is read from the fitted curve at half-maximal effect
# In short: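 Counter screen run in ERR cells (2,000 cells/well): cells pre-incubated 6 h, then treated with compounds for 17.5 h at 37 C. Fluorescence was read 30 min after CellTiter-Fluor addition.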
# [3] = molecular target: Luciferin 4-monooxygenase (Photinus pyralis) (UniProt P08659); assay: qHTS assay to identify small molecule inhibitors of firefly luciferase (AID 1224835); also: nearly all actives have a fitted effect of over 25% in size
# In short: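 Quantitative HTS format; KM concentrations of both substrates. Purified P. pyralis FLuc activity quantified from luminescence images.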
# [4] = qHTS assay to identify small molecule agonists of the constitutive androstane receptor (CAR) signaling pathway - cell viability counter screen (AID 1224836); also: nearly all actives have a fitted effect of over 45% in size
# In short: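 Double-stable HepG2 hepatoma cells (hCAR plus CYP2B6-2.2kb) are treated for 23 h at 37 C with test compounds in 15-point concentration series. PK11195 at 0.75 uM final is co-added. Cell viability is quantified by CellTiter-Fluor.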
# [5] = qHTS assay to identify small molecule antagonists of the constitutive androstane receptor (CAR) signaling pathway - cell viability counter screen (AID 1224837); also: nearly all actives have a fitted effect of over 45% in size
# In short: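 CITCO at 50 nM final was added alongside compounds (15 concentrations) to double-stable hCAR/CYP2B6-2.2kb HepG2 cells. Following 23 hr at 37 C, cell viability was quantified by CellTiter-Fluor fluorescence intensity.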
# [6] = qHTS assay to identify small molecule antagonists of the estrogen related receptor signaling pathway with the pleiotropic PPARgamma coactivator (PGC) from Tox21 10K library - cell viability counter screen (AID 1224840; active = well fitted cell-killing curve with a large enough effect in the repeat runs, not every such curve was filed as active; also: nearly all actives have a fitted effect of over 40% in size)
# In short: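 Readout: fluorescence intensity from CellTiter-Fluor after 30 min at 37 C/5% CO2. Preceded by 17.5 h treatment of PGC/ERR cells with DMSO-dissolved compounds, added 6 h post-seeding.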
# [7] = qHTS assay to identify small molecule agonists of the estrogen related receptor signaling pathway with the pleiotropic PPARgamma coactivator (PGC) from Tox21 10K library (AID 1224842); also: nearly all actives have a fitted effect of over 15% in size; also: potency is read from the fitted curve at half-maximal effect
# In short: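 PGC/ERR reporter cells (NTP line) were seeded 2,000 per well, rested 6 h at 37 C/5% CO2, then pin-dosed with compounds in DMSO for 18 h at 37 C; luciferase read by One-Glo luminescence after 30 min at room temperature.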
# [8] = molecular target: Thyrotropin receptor (Homo sapiens) (UniProt P16473); assay: qHTS assay to identify small molecule agonists of the thyroid stimulating hormone receptor (TSHR) signaling pathway (AID 1224843; calls by dose curve; also: nearly all actives have a fitted effect of over 45% in size; also: potency is read from the fitted curve at half-maximal effect)
# In short: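 Using 15 concentrations per compound in triplicate, cAMP production was monitored in TSHR-HEK293 cells after 30 min compound incubation at RT; HTRF reagents followed, with fluorescence intensity recorded after 1 h.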
# [9] = qHTS assay to identify small molecule agonists of the hypoxia (HIF-1) signaling pathway - cell viability counter screen (AID 1224844; calls by dose curve; also: nearly all actives have a fitted effect of over 50% in size)
# In short: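 In this counter screen, HRE-bla ME-180 cell viability after 17 hrs of compound exposure at 37C was read by CellTiter-Glo luminescence, multiplexed with the beta-lactamase reporter measurement.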
# [10] = qHTS assay to identify small molecule agonists of H2AX (AID 1224845; active = well fitted activation curve with a large enough effect in the signal ratio in the repeat runs, not every such curve was filed as active; the % refers to the signal ratio)
# In short: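 Wild-type CHO-K1 cells plated overnight, then exposed 3 hr at 37C to compounds at 15 concentrations (0.76% DMSO). Lysed, then HTRF anti-pH2AX(S139)-cryptate/anti-H2AX-d2 detection after 24 hr at room temperature; emissions 665 and 620 nm.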
# [11] = qHTS assay to identify small molecule agonists of H2AX - cell viability counter screen (AID 1224847; calls by dose curve; also: top concentration of the series differs between compounds; nearly all actives have a fitted effect of over 30% in size)
# In short: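 For this counter screen, overnight-attached CHO-K1 cells received test compounds (15 concentrations, 0.76% DMSO final); 3 hr later at 37C, CellTiter-Glo reagent was added and luminescence recorded after 30 min at room temperature.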
# [12] = qHTS assay to identify small molecule agonists of the estrogen related receptor (ERR) signaling pathway from Tox21 library (AID 1224849; calls by dose curve; also: nearly all actives have a fitted effect of over 15% in size); settings: ERR reporter cell line, ONE-Glo luciferase, 18 h
# In short: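 Luciferase activity in ERR pathway reporter cells served as the agonist readout; exposure lasted 18 h at 37 C, with ONE-Glo detection after 30 min at room temperature.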
# [13] = qHTS RealTime-Glo MT Cell Viability Assay in HEK293 cells - 32 hour (AID 1224868); also: nearly all actives have a fitted effect of over 50% in size; also: potency is read from the fitted curve at half-maximal effect
# In short: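 Quantitative high-throughput screen of the Tox21 10K library in HEK293: cells and RealTime-Glo reagents plated together, compound added at 5 h, luminescence monitored through 40 h at 37 C.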
# [14] = A CellTox Green Cytotoxicity Assay to monitor cytotoxicity in HEK293 cells - 0 hour (AID 1224869); also: nearly all actives have a fitted effect of over 50% in size
# In short: (§1)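 Real-time, in one plate: 600 HEK293 cells/well with dead-cell DNA dye, pinned compound after 5 h, 37 C incubation over 40 h; viable cells give no appreciable fluorescence.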
# [15] = qHTS RealTime-Glo MT Cell Viability Assay in HepG2 cells - 40 hour (AID 1224870); also: nearly all actives have a fitted effect of over 50% in size
# In short: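 HepG2 cells mixed with RealTime-Glo MT reagents (NanoLuc plus cell-permeant prosubstrate) were seeded at 600 cells/well, incubated 5 h at 37 C/5% CO2, then pinned with compounds in DMSO; nonlytic luminescence tracked viability during 40 h treatment.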
# [16] = A CellTox Green Cytotoxicity Assay to monitor cytotoxicity in HEK293 cells - 40 hour (AID 1224871); also: nearly all actives have a fitted effect of over 45% in size
# In short: as §1
# [17] = molecular target: Nuclear receptor subfamily 1 group I member 3 (Homo sapiens) (UniProt Q14994); assay: qHTS assay to identify small molecule antagonists of the constitutive androstane receptor (CAR) signaling pathway (AID 1224838); also: nearly all actives have a fitted effect of over 40% in size
# In short: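 Inhibition of CITCO-driven (50 nM final) CYP2B6 reporter expression is measured in HepG2 cells stably carrying hCAR. Fifteen compound concentrations are applied for 24 h at 37 C, followed by luciferase luminescence.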
# [18] = molecular target: Nuclear receptor subfamily 1 group I member 3 (Homo sapiens) (UniProt Q14994); assay: qHTS assay to identify small molecule agonists of the constitutive androstane receptor (CAR) signaling pathway (AID 1224839); also: nearly all actives have a fitted effect of over 15% in size
# In short: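 Readout: firefly luciferase luminescence via ONE-Glo. System: HepG2 double-stable for hCAR and CYP2B6-2.2kb. Conditions: 15-point compound titration, PK11195 at 0.75 uM final, 24 h incubation.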
# [19] = qHTS RealTime-Glo MT Cell Viability Assay in HepG2 cells - 24 hour (AID 1224867); also: nearly all actives have a fitted effect of over 50% in size
# In short: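 Compound treatment began 5 h after plating HepG2 cells (600/well) with NanoLuc luciferase and prosubstrate. Plates stayed at 37 C for 40 h; luminescence was captured at six time points, 0 h through 40 h.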
# Luciferin 4-monooxygenase (Photinus pyralis), sequence (P08659 whole entry, looked up): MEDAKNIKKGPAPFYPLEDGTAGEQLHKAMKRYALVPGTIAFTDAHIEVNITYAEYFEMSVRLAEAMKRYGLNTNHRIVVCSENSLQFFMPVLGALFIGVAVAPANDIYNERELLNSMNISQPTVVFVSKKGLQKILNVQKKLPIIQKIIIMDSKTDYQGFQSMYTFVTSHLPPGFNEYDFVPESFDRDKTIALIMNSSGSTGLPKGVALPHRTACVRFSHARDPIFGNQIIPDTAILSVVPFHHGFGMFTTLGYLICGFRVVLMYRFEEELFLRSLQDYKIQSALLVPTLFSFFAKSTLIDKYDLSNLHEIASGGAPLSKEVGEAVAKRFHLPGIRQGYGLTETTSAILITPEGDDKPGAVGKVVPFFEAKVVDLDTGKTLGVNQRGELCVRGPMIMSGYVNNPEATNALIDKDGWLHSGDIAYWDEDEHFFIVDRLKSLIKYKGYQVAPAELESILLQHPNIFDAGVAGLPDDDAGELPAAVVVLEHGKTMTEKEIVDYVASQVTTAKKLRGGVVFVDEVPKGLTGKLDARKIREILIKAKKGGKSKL
# Thyrotropin receptor (Homo sapiens), sequence (P16473 whole entry, looked up): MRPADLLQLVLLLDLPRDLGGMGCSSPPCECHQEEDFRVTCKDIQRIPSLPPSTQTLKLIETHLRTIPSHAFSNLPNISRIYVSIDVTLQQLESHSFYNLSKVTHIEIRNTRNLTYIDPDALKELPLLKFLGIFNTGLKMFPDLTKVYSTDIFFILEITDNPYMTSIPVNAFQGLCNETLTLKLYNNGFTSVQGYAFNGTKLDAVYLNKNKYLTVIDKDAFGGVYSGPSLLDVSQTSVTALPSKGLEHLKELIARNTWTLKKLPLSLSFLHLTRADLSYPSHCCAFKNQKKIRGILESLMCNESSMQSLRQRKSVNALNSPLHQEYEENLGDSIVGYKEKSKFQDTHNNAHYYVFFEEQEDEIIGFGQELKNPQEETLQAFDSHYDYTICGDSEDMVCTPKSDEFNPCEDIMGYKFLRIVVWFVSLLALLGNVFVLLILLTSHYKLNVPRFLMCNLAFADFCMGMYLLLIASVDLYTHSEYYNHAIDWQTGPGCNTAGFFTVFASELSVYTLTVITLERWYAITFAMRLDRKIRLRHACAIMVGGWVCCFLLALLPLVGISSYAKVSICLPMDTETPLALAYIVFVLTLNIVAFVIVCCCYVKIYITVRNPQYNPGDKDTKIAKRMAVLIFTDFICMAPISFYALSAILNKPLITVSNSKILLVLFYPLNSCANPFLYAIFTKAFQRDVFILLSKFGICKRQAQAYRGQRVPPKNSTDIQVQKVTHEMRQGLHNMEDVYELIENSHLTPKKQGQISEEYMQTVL
# Nuclear receptor subfamily 1 group I member 3 (Homo sapiens), sequence (Q14994 whole entry, looked up): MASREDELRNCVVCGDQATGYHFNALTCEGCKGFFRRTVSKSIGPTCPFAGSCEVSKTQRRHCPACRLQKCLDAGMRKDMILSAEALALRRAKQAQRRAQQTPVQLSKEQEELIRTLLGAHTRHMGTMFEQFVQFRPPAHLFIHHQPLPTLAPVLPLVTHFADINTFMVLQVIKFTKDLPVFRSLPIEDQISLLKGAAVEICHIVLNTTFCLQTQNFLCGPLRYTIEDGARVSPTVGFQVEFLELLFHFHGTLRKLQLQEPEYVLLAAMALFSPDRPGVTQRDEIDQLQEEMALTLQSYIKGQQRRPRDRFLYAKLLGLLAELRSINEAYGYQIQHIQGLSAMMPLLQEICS
SMILES,outcome [1],Potency [2],Potency [3],Potency [4],Potency [5],Potency [6],Potency [7],Potency [8],Potency [9],Potency [10],Potency [11],"activity change, positive = activation ([12]; at 42.5 µM (top of the series))","activity change, positive = activation ([12]; at 92.4 µM (top of the series))",Potency [13],Potency [14],Potency [15],Potency [16],Potency [17],Potency [18],Potency [19]
NS(=O)(=O)c1cc2c(cc1Cl)NCNS2(=O)=O,inactive,inactive,inactive,inactive,inactive,inactive,inactive,inactive,inactive,inactive,inactive,-0.0876% (inactive),0.0385% (inactive) and 5.11% (inactive),inactive,inactive,inactive,inactive,,,
C=C(C)C(=O)OCC(C)O (stereo unspecified),,inactive,inactive,inactive,inactive,,,inactive,inactive,inactive,inactive,,,inactive,inactive,inactive,inactive,inactive,inactive,
COc1ccc(C(Cl)=C(c2ccc(OC)cc2)c2ccc(OC)cc2)cc1,,inactive,inactive,inactive,inactive,inactive,inactive,,inactive,inactive,inactive,-32.5% (inactive),-45.8% (inactive) and -43.7% (inactive),inactive,inactive,inactive,inactive,inactive,inactive,
CC(C)NCC(O)c1ccc(O)c(O)c1 (stereo unspecified),inactive,,,inactive,inactive,inactive,5.4 nM (active) and 8.6 nM (active) and inactive,7.6 nM (active) and 4.9 nM (active) and 11.9 nM (active),inactive,,inactive,7.23% (inactive),4.56% (inactive) and 1.6% (inactive),43.1 µM (active) and inactive,inactive,inactive,inactive,,,
CN(C)CCOC(C)(c1ccccc1)c1ccccn1 (stereo unspecified),inactive,inactive,inactive,inactive,inactive,,inactive,inactive,inactive,inactive,inactive,0.337% (inactive),3.01% (inactive) and -2.07% (inactive),inactive,inactive,inactive,inactive,inactive,inactive,inactive
COc1cccc(O)c1O,,63.5 µM (active),inactive,inactive,inactive,,,,,,inactive,,,,inactive,inactive,inactive,inactive,inactive,
